Only some compounds are listed: those with a hit (about 2.4% of all), similar ones and a draw of the others.
D2 ag-1: activates the human D2 dopamine receptor; activation, % (test concentration not listed); DiscoveRx PathHunter D2 beta-arrestin, luminescence, 90 min; 100% = 57 uM dopamine signal; P14416; 0.084% of 360,000 active; in the data active = activation above about 40%; inconclusive = between about 15% and that limit
Target sequence (P14416 whole entry, looked up): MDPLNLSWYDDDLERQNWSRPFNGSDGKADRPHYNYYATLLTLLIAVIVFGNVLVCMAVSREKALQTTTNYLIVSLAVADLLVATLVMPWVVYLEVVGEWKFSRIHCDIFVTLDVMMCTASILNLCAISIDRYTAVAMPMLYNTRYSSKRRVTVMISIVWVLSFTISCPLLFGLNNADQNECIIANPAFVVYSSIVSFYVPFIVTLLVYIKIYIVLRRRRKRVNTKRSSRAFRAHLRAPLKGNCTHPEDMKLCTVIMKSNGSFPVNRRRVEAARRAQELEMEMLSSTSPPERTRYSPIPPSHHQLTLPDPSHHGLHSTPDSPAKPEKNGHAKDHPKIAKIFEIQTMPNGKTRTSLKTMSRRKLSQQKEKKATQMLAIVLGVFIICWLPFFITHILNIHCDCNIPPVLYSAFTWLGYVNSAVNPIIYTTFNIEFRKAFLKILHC
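Agonist mode: compounds alone added to overnight-plated D2 PathHunter cells for 90 min at 37 C, with 57 uM final dopamine (EC100) defining full response. Beta-arrestin recruitment detected by chemiluminescent reagent, read after 1 h at ambient temperature.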
D2 antag: antagonists of human D2 dopamine receptor | P14416 | HEK293 TREx D2 cells, calcium flux, dopamine EC80 | inhibition, % at 10 µM | 2% of 340,000 active; in the data active = inhibition above about 30%; inactive = below that, where a call was filed; note: 0% is about no effect
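Measurement of antagonist activity uses fluorescent calcium dye in inducible HEK293 T-REx D2 cells: 10 s baseline, compound addition with 180 s read, EC80 dopamine addition with a further 180 s read.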
D2 ag-2: agonists of human D2 dopamine receptor; HEK293 T-REx D2 cells, calcium flux agonist mode; 0.53% of 340,000 active; activation, % at 2 µM; AID 485358;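 active = activation over 3 SD above normal in the single-dose calcium agonist read, cut at about 30% in these data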; note: 0% is about no effect
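Tetracycline-induced HEK293 T-REx cells with force-coupled D2 receptor, plated overnight at 30 C, loaded with no-wash calcium dye. After a 10 s baseline, compound was pin-added and calcium flux read kinetically for 180 s; calcium rises flagged agonists.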
D2 PAM-1: potentiates the human D2 dopamine receptor allosterically | P14416 | DiscoveRx D2 beta-arrestin cells, luminescence, 90 min; 100% = 57 uM dopamine signal | potentiation, % (concentration not given with the values) | 0.23% of 360,000 active; in the data active = potentiation above about 50%; inconclusive = mostly about 30% to 49%
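PathHunter D2 cells, attached overnight at 37 deg C, received compound in DMSO plus dopamine at EC20 (50 nM final) for 90 min at 37 deg C. Beta-arrestin recruitment was read as luminescence after 1 h with detection reagent at ambient temperature.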
D2 PAM-2: D2 dopamine receptor (human) potentiation; P14416; HEK293 T-REx D2, calcium flux, EC20 dopamine potentiation; potentiation, % at 10 µM; 0.34% of 340,000 active; AID 485347;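 active = potentiation over 3 SD above the plate norm, cut at about 30% in these data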; note: 0% is about no effect
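Potentiation of an EC20 dopamine calcium response measured kinetically over 180 s, after a preceding 180 s compound-only read flagging agonists. Cells: inducible Hek293 Trex D2 line, 4000/well, cultured overnight at 30 C before dye loading.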
* hit, by the source's call; u = inconclusive; x = no result shown.

SMILES | D2 ag-1 | D2 antag | D2 ag-2 | D2 PAM-1 | D2 PAM-2
O=C1C2CCCN2C(c2ccccc2)N1c1nccs1 (configuration not stated) | -0.5 | 66.8* | 0.1 | -1.1 | 1.2
Cc1nc2c(-c3ccc(F)cc3)c(C)nn2c(C)c1CCC(=O)N1CCOCC1 | -7.2 | -13.2 | 0.3 | -1.6 | -18.0
Cc1sc2ncnc(N3CCC(C(=O)NNC(=O)COc4ccc(Cl)cc4)CC3)c2c1C | 6.7 | x | x | 6.7 | x
Cc1ccc(CNC(=O)C2CCCN(c3nnc(-n4c(C)ccc4C)s3)C2)cc1 (configuration not stated) | x | x | x | x | 4.6
NC(=O)C1CCN(S(=O)(=O)c2cccc(S(=O)(=O)N3CCCCC3)c2)CC1 | -0.4 | 70.4* | 1.2 | 5.4 | 8.4
COc1ccc(C(CNC(=O)COc2ccc(F)cc2Br)N2CCCC2)cc1 (configuration not stated) | -3.2 | 1.4 | -0.7 | -21.4 | 42.1*
Cc1oc2ncn(CC(C)C)c(=O)c2c1C(=O)N1CCN(c2cccc(C(F)(F)F)c2)CC1 | x | x | 0.7 | x | 3.7
CN1C(C(=O)c2ccccc2)=C(OC(=O)c2ccc(Br)cc2)c2ccccc2S1(=O)=O | x | x | 0.4 | x | 3.4
CC1Cc2ccccc2N1C(=O)CSc1nnc2n1C(C)(C)Cc1ccccc1-2 (configuration not stated) | -2.6 | 1.1 | -1.1 | -12.5 | 34.2*
COc1ccc(C(=O)NCc2ccco2)cc1S(=O)(=O)N1CCOCC1 | -2.3 | 10.3 | 0.4 | -2.8 | -6.9
Cc1cc(C)n2nc(C(=O)NCCc3ccccc3)nc2n1 | 3.4 | -2.4 | 0.7 | -2.6 | 9.7
CCOC(=O)C1(Cc2ccccc2C)CCCN(C(=O)c2ccccn2)C1 (configuration not stated) | -0.7 | -2.2 | 1.1 | -0.1 | -11.3
CCOc1cc(C(=O)Nc2ccc([N+](=O)[O-])cn2)cc(OCC)c1OCC | -4.9 | 69.0* | 0.0 | -9.6 | -31.0
COCCNc1nc(NCc2ccccc2)c2cnn(C)c2n1 | 0.2 | x | x | -7.5 | x
O=C(Cn1nc(C(F)(F)F)c2c1CCCC2)Nc1cccc(Cl)c1 | x | x | -0.6 | x | 1.4
CCOc1ccc(C(=O)Nc2c(C(=O)Nc3ccccc3F)oc3ccccc23)cc1OCC | x | x | 0.4 | x | -1.9
COc1cccc(OC)c1C(=O)OCC(=O)N1CC(C)CC(C)C1 (configuration not stated) | -0.8 | 32.0* | -0.4 | -13.9 | 0.7
CCOC(=O)c1c(C)oc2c1c(C(c1ccncc1)N1CCOCC1)c(O)c1ccccc12 (configuration not stated) | 7.9 | -7.3 | 0.0 | 69.2* | x
COc1ccc(C(=O)Nc2c3c(nn2C(C)(C)C)CS(=O)(=O)C3)cc1OC | -4.2 | 35.1* | 0.3 | -6.1 | 13.7
COc1ccc(S(=O)(=O)Nc2ccccc2OC)cc1NC(=O)Cc1cccs1 | 0.5 | -24.1 | -1.2 | -18.3 | 12.3
O=C(O)C1CCN(C(=O)COc2ccc3c4c(c(=O)oc3c2)CCC4)CC1 | -2.7 | 14.9 | 5.5 | -7.1 | 16.3
CCCn1cc(S(=O)(=O)CC(=O)NC2CCCCC2)c2ccccc21 | -0.2 | 50.5* | 0.2 | -23.9 | -11.6
COC(=O)c1ccc(NC(=O)COc2cccc(-n3cnnn3)c2)cc1 | -2.1 | -8.4 | 0.3 | -2.0 | -1.2
Cc1ccc(CNC(=O)c2cc3c(s2)CN(Cc2ccccc2)C3)cc1 | -0.8 | 38.9* | -0.3 | -14.4 | -13.2
COCCn1nnnc1C(c1ccccc1OC)N1CCN(c2ccccc2F)CC1 (configuration not stated) | 0.1 | 1.6 | 1.8 | 4.4 | -1.7
SMILES | D2 ag-1 | D2 antag | D2 ag-2 | D2 PAM-1 | D2 PAM-2
Fc1ccc(/C=N/n2c(C3CCCCC3)n[nH]c2=S)cc1 | u | 50.2* | 0.2 | -5.9 | 7.1
CC1=NN(Cc2ccccc2)C(=O)/C1=C\c1ccc(N(C)C)cc1 | -2.4 | -4.6 | -1.2 | 0.5 | -5.8
COc1ccc(Br)cc1CNCc1c(C(=O)O)c(C)n(Cc2ccccc2C)c1C | x | x | -0.1 | x | 3.9
CCCCCCCC(=O)N/N=C(\C)c1ccc(O)cc1O | 0.6 | 71.8* | -1.6 | -26.0 | -21.4
CCCCCC(C)NC(=O)c1ccoc1C (configuration not stated) | -2.7 | 40.3* | 0.0 | -1.7 | -13.7
CCN(CC)C(=O)CN1CCN(c2ccccc2F)CC1 | 0.4 | 7.3 | 0.0 | -17.9 | -7.5
C/C=C(\C)CN1CCN(c2cc(C)ccc2C)CC1 | 2.6 | -3.1 | 0.1 | -20.5 | 10.7
COCCN(C(=O)CCC(=O)Nc1cc(C)on1)C(C(=O)NC(C)(C)C)c1ccc(OC)cc1 (configuration not stated) | -9.8 | 10.4 | 7.9 | -2.2 | -20.4
COC(=O)CCNC(=O)N1CCN(c2nnc(C)c3c(C)n(-c4ccc(Cl)cc4)nc23)CC1 | x | x | -0.7 | x | -9.0
Cc1nc2cc(-c3ccccc3)nn2c(C)c1CCC(=O)N1CCN(c2ccccn2)CC1 | x | 36.3* | -1.8 | x | -7.4
O=C1C=C(Nc2cccnc2)c2ccccc2C1=O | 12.1 | x | x | 57.8* | x
Cn1c(=O)cc(OCC(=O)NCCCN2CCN(c3cccc(Cl)c3)CC2)c2ccccc21 | 7.6 | 77.2* | 69.3* | -10.6 | -24.0
CCOC(=O)c1c(NC(=O)c2cc3nc(-c4ccc(OC)cc4)cc(C(F)(F)F)n3n2)sc(C)c1C | x | x | x | x | -13.9
CCn1cc(C(=O)Nc2cccc(Cl)c2)c2cc(OC)c(OC)cc2c1=O | x | x | -0.1 | x | 12.4
CCN(CC)c1ccc(/C=C(/C#N)C(=O)NCc2ccccc2)o1 | -3.4 | 9.8 | 42.6* | -36.3 | -15.7
CCOC(=O)C(C(=O)OCC)C(Nc1cccc(Br)c1)c1ccccc1 (configuration not stated) | -2.7 | 2.6 | 1.6 | -19.2 | 0.9
COC(=O)c1cc(NC(=O)CN2CCOCC2)cc(C(=O)OC)c1 | -3.5 | -1.9 | 6.8 | 5.3 | -7.3
Cc1cccc(N2CCN(c3ncnc4c3nc3n4CCCCC3)CC2C)c1 (configuration not stated) | x | x | -1.1 | x | 4.8
Cc1cc(C(=O)Nc2ccc([N+](=O)[O-])cn2)cs1 | 9.0 | 30.5* | 0.1 | -2.9 | 11.9
O=C(c1ccc2c(c1)OCO2)c1cn(Cc2ccc(Cl)cc2)c2ccc(F)cc2c1=O | x | x | -0.6 | x | -0.1

Assay outcomes (PubChem BioAssay)
